Results: PubChem BioAssay
Active and inactive are the calls of the source. Unless noted, how the calls were made is not given here.

What was measured:
[1] = system: Wnt5a (protein binding on small-molecule microarray); test: small molecules binding Wnt5a protein – biophysical, small-molecule microarray, 635/667 nm fluorescence, primary screen (AID 1142); details: 635 nm fluorescence, higher = more signal;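 further: fluorescence read at 667 nm with signal to noise per printed feature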
[2] = ATP-based viability of Huh7 replicon cells – cell-based, CellTiter-Glo luminescence, basal, 48 h, cytotoxicity control for HCV replication inhibitor project, primary screen (AID 1143); details: higher = more signal, called active from +8 up or from −8 down;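 further: Huh7 hepatoma cells carrying a hepatitis C replication reporter with no stimulus; test concentration not given here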
[3] = Pseudomonas biofilm growth suppression – PAO1 strain, BacTiter-Glo luminescence, LB-PBS, primary screen (AID 1144); details: P. aeruginosa PAO1 biofilm, 12 h, higher = more signal
[4] = basal CRE-LacZ reporter activity in PC12 – cell-based, unstimulated, primary screen (AID 1145); details: no forskolin, luminescence, 4.5 h, higher = more signal, called active from +8 up or from −8 down
[5] = forskolin-driven CRE-LacZ activity in PC12 – cell-based, CRE-LacZ reporter, forskolin-stimulated, primary screen (AID 1146); details: luminescence, 4.5 h, higher = more signal, called active from +8 up or from −8 down;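 further: PC12 cells with 6xCRE LacZ reporter stimulated by forskolin 10 µM; beta-galactosidase reporter signal reflecting CREB driven transcription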
[6] = biological target: Streptavidin (Streptomyces avidinii) (UniProt P22629); test: compounds binding control protein streptavidin – biophysical, small-molecule microarray, 635/667 nm fluorescence, artefact control for SMM compound annotation, primary screen (AID 1147); details: higher = more signal;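 further: signal reflects streptavidin binding to arrayed compounds as a control protein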
[7] = probe aInhba binding on compound microarray – biochemical, small-molecule microarray, 635/667 nm fluorescence, primary screen (AID 1148); details: higher = more signal;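 further: score merges 667nm spot fluorescence with signal-to-noise for antibody binding to printed compounds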
Torsin-1A (Homo sapiens) [8] = biological target: Torsin-1A (Homo sapiens) (UniProt O14656); test: TOR1A wild-type binding on microarray – cell lysate, small-molecule microarray, lysate, 635/667 nm, primary screen (AID 1149); details: COS7 hTOR1A-WT lysate, 635 nm fluorescence, higher = more signal
Torsin-1A (Homo sapiens) [9] = biological target: Torsin-1A (Homo sapiens) (UniProt O14656); test: torsin A mutant lysate binding on microarrays – cell lysate, small-molecule microarray, COS7 lysate, 635/667 nm fluorescence, primary screen (AID 1150); details: COS7 hTOR1A mutant lysate, 635 nm fluorescence, higher = more signal;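 further: score pools 667 nm emission and signal to noise measuring lysate protein binding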
[10] = system: Sonic hedgehog protein (Shh); test: Sonic hedgehog microarray binding compounds – biochemical, small-molecule microarray, 635/667 nm fluorescence, primary screen (AID 1151); details: 635 nm fluorescence, higher = more signal;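 further: Shh protein binding to compounds spotted on small-molecule microarray slides; score combines spot fluorescence intensity with signal-to-noise across triplicate slides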
[11] = optical density shifts of acrAB sulA E. coli – strain DRC41, OD650, 48 h, E. coli filamentation inducer project, primary screen (AID 1152); details: higher = more signal, called active from +8 up or from −8 down;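 further: E. coli MC1000 strain DRC41 lacking acrAB efflux pump and sulA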
[12] = probe aLefty1 binding on compound microarray – biochemical, small-molecule microarray, 635/667 nm fluorescence, primary screen (AID 1153); details: higher = more signal;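 further: score merges spot fluorescence with signal-to-noise ratio from the scanned slide images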
[13] = plasmodial surface anion channel blockers, osmotic lysis – cell-based, P. falciparum Indochina, OD700, 1 h, primary screen (AID 1154); details: P. falciparum Indochina infected RBC osmotic lysis, higher = more signal, called active from +8 up or from −8 down
[14] = plasmodial surface anion channel blockers, osmotic lysis – cell-based, P. falciparum Indochina, OD700, 2 h, primary screen (AID 1155);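 further: lysis reports solute entry through the parasite surface anion channel PSAC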; details: P. falciparum Indochina infected erythrocytes, higher = more signal, called active from +8 up or from −8 down
[15] = changes in parasitized red cell lysis, either direction – P. falciparum Indochina, OD700, 3 h, PSAC antagonist project, primary screen (AID 1156); details: P. falciparum-infected erythrocytes, osmotic lysis, higher = more signal, called active from +8 up or from −8 down
[16] = plasmodial surface anion channel blockers, osmotic lysis – cell-based, P. falciparum Indochina, OD700, 18 h, primary screen (AID 1157); details: P. falciparum Indochina infected erythrocytes, osmotic lysis OD700, 18 h; higher = more signal, called active from +8 up or from −8 down
[17] = S6 kinase pathway phospho-S6 level changes – cell-based, A549, cytoblot, luminescence, serum-stimulated, primary screen (AID 1158); details: 5 h, higher = more signal;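 further: serum-stimulated A549 lung adenocarcinoma cells; signal is phosphorylated S6 detected by cytoblot immunostaining with HRP secondary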
[18] = biological target: NADPH oxidase 2 (Homo sapiens) (UniProt P04839); test: compounds shifting NOX2 Amplex Red fluorescence – cell-based, HEK293-NOX2, PMA-stimulated, NOX inhibitor project, primary screen (AID 1159); details: 45 min, higher = more signal, called active from +8 up or from −8 down; further: test concentration not given here
[19] = biological target: NADPH oxidase 4 (Homo sapiens) (UniProt Q9NPH5); test: compounds shifting NOX4 Amplex Red fluorescence – cell-based, HEK293-NOX4, tetracycline-induced, NOX inhibitor project, primary screen (AID 1160); details: HEK293-NOX4, Amplex Red H2O2 fluorescence, 45 min; higher = more signal, called active from +8 up or from −8 down
[20] = biological target: NADPH oxidase 5 (Homo sapiens) (UniProt Q96PH1); test: compounds shifting NOX5 Amplex Red fluorescence – cell-based, HEK293-NOX5, NOX inhibitor project, primary screen (AID 1161); details: HEK293-NOX5, ionomycin, 45 min, higher = more signal
NADPH oxidase 5 (Homo sapiens), sequence (Q96PH1 whole entry, looked up): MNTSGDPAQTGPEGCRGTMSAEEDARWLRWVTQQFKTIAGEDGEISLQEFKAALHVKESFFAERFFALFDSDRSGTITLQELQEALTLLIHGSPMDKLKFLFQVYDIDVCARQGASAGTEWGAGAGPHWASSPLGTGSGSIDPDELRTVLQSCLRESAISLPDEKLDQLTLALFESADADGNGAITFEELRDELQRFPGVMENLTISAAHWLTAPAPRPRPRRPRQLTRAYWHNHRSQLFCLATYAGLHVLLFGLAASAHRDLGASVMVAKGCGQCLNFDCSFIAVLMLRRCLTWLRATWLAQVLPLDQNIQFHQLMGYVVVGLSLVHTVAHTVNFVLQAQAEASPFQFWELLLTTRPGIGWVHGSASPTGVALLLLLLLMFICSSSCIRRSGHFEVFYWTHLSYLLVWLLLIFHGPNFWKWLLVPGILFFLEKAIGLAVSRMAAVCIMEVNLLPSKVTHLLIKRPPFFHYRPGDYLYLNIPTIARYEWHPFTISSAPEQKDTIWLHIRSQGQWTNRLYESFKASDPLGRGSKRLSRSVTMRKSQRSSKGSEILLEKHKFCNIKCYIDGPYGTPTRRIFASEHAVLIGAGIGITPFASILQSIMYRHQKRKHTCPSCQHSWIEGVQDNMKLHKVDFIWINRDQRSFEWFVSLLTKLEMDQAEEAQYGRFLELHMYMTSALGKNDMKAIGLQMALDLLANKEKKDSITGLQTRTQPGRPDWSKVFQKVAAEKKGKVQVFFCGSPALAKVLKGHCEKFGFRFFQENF

NADPH oxidase 4 (Homo sapiens), sequence (Q9NPH5 whole entry, looked up): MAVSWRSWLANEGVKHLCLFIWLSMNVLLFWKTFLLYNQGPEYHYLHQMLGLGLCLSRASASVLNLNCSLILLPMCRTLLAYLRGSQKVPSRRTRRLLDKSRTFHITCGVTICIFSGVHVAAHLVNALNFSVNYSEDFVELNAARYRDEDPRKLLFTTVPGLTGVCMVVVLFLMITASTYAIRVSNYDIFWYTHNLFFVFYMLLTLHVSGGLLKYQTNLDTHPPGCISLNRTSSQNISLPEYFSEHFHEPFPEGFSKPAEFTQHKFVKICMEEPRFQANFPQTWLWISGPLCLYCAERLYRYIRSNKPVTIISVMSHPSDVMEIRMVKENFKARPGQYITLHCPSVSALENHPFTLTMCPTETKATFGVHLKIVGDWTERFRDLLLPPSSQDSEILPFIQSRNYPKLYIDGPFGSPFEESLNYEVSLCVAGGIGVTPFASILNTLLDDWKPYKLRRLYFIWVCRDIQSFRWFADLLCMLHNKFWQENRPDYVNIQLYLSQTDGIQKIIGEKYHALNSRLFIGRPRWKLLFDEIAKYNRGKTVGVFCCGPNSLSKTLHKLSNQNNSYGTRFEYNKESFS
Streptavidin (Streptomyces avidinii), sequence (P22629 whole entry, looked up): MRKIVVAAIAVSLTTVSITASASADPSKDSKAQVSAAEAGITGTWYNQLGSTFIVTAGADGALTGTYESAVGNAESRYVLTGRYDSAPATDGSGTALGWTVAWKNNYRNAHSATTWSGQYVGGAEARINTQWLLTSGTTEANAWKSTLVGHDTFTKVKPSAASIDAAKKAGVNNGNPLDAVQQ
NADPH oxidase 2 (Homo sapiens), sequence (P04839 whole entry, looked up): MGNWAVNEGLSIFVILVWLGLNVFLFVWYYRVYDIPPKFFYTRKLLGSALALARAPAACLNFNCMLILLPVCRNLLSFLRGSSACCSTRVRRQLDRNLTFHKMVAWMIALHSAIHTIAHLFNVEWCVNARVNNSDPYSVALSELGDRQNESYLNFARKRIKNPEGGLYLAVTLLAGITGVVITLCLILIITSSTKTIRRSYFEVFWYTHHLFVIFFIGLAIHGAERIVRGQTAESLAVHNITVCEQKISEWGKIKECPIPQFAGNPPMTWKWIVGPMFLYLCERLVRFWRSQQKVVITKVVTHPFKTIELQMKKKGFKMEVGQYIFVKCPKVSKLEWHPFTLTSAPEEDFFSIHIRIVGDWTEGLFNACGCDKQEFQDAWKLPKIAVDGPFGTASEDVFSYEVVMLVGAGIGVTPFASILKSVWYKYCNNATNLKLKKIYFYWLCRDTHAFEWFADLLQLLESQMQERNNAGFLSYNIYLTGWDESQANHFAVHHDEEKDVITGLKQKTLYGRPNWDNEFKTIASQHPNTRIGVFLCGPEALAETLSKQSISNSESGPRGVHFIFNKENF
Torsin-1A (Homo sapiens), sequence (O14656 whole entry, looked up): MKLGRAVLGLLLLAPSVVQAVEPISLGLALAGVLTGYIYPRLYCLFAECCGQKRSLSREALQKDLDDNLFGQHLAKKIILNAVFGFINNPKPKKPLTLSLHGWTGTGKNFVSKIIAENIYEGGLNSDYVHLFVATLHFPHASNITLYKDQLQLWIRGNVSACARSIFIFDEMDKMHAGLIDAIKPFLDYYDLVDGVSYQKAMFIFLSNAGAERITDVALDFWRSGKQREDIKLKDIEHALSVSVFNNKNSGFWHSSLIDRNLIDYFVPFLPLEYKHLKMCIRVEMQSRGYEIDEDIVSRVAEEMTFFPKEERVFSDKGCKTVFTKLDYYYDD

SMILES	composite z-score [1]	z-score [2]	z-score [3]	z-score [4]	z-score [5]	composite z-score [6]	composite z-score [7]	composite z-score (Torsin-1A (Homo sapiens) [8])	composite z-score (Torsin-1A (Homo sapiens) [9])	composite z-score [10]	z-score [11]	composite z-score [12]	z-score [13]	z-score [14]	z-score [15]	z-score [16]	z-score [17]	z-score [18]	z-score [19]	z-score [20]
CCCCN1CC=CC23O[C@@H]4C=CCOC(=O)[C@@H]4[C@H]2C(=O)N(CCCO)[C@@H]3C1=O (stereo not given in full)	-0.133	-1.98 (inactive)	-0.766 (inactive)	-0.757 (inactive)	1.47 (inactive)	-0.808	-0.23	0.222	-0.107	-0.512	0.915 (inactive)	-0.0075	-0.062 (inactive)	-0.921 (inactive)	0.836 (inactive)	-1.43 (inactive)	0.385	0.05 (inactive)	-0.101 (inactive)	-0.234
CCOC(=O)C[C@H]1[C@H](OC(=O)c2ccccc2-c2ccccc2)[C@@H](NC(=O)CC(C)C)c2cc(OCCCO)ccc2N1C(=O)c1ccc2ccccc2n1	0.0056	-0.431 (inactive)	1.51 (inactive)	8.37 (active)	0.724 (inactive)	0.543	-0.016	0.0167	0.0401	0.196	-0.518 (inactive)	-0.192	11.9 (active)	1.64 (inactive)	-0.0722 (inactive)	0.598 (inactive)	-0.577	-0.274 (inactive)	1.15 (inactive)	1.51
O=C1O[C@@H](c2ccccc2)[C@@H](c2ccccc2)N2[C@@H](c3ccccc3OCCO)[C@]3(C(=O)Nc4ccc(C#CCCO)cc43)[C@@H](C(=O)N3CCN(c4ncccn4)CC3)[C@H]12	0.174	-2.33 (inactive)	0.608 (inactive)	0.478 (inactive)	2.99 (inactive)	0.139	-0.0448	-0.566	0.224	-0.105	0.255 (inactive)	0.0927	2.58 (inactive)	1.27 (inactive)	-1.09 (inactive)	0.418 (inactive)	-0.531	1.3 (inactive)	-0.686 (inactive)	0.272
CCOC(=O)C[C@H]1[C@H](OC(=O)Cc2ccc3c(c2)OCO3)[C@@H](NC(=O)C2CCCCC2)c2cc(OCCCO)ccc2N1C(=O)c1ccc2ccccc2n1	0.305	-3.34 (inactive)	-0.273 (inactive)	6.45 (inactive)	0.871 (inactive)	0.658	-0.0361	0.392	0.172	1.39	0.699 (inactive)	-0.106	1.88 (inactive)	-0.954 (inactive)	-0.13 (inactive)	-2.2 (inactive)	1.17	-1.86 (inactive)	0.214 (inactive)	-2.62
CN1C2C=C(CCCO)C(C3C(=O)N(C(N)=O)C(=O)C32)C1c1cccs1 (stereo not given)	2.03	0.148 (inactive)	0.628 (inactive)	-1.09 (inactive)	-0.23 (inactive)	0.0783	-0.0963	0.21	0.429	0.279	-0.214 (inactive)	-0.101	1.12 (inactive)	0.273 (inactive)	0.13 (inactive)	0.431 (inactive)	-0.633	0.824 (inactive)	-0.845 (inactive)	0.259
C=CCNC(=O)[C@H]1[C@@H]2C(=O)O[C@@H](c3ccccc3)[C@@H](c3ccccc3)N2[C@@H](c2ccccc2OCCO)[C@]12C(=O)N(C(=O)OCCOC)c1ccc(C#CC3=CCCCC3)cc12	0.356	-4.73 (inactive)	1.37 (inactive)	-0.333 (inactive)	0.371 (inactive)	1.08	0.423	1.02	0.798	0.826	0.687 (inactive)	0.944	2.75 (inactive)	1.32 (inactive)	-0.032 (inactive)	0.725 (inactive)	-0.321	2.28 (inactive)	-0.678 (inactive)	1.58
O=C1OCCC=C[C@H]2OC34C=CCN(c5ccc(Cl)cc5)C(=O)[C@H]3N(CCCCCO)C(=O)[C@@H]4C12 (stereo not given in full)	-0.244	-0.091 (inactive)	-0.622 (inactive)	0.187 (inactive)	-0.382 (inactive)	-0.654	-0.0986	0.0095	1.05	0.58	1.81 (inactive)	0.211	2.21 (inactive)	0.355 (inactive)	1.63 (inactive)	0.795 (inactive)	0.0411	1.69 (inactive)	0.747 (inactive)	2.35
CC(C)CN1C(=O)[C@@]2(c3ccc([N+](=O)[O-])cc3)CC(=O)N(CC34CC5CC(CC(C5)C3)C4)[C@@H]2c2ccc(CO)cc21	-0.765	-4.16 (inactive)	-1.58 (inactive)	-0.348 (inactive)	0.134 (inactive)	-0.877	-0.128	-1.22	-1.08	-1.51	0.193 (inactive)	0.129	1.17 (inactive)	-0.377 (inactive)	0.0846 (inactive)	-1.17 (inactive)	2.01	-0.187 (inactive)	-0.981 (inactive)	-0.986
